Assay outcomes: PubChem BioAssay, several laboratories
Insulin prom up: MIN6 insulin promoter up-regulation. MIN6 insulin promoter-GFP reporter, high-content imaging; active compounds read high. z-score at 5 µM. 190,000 tested, 0.3% active. AID 1625;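 active means z-score above 3 at 5 µM with at least 500 cells counted in the well; inconclusive means wells under 500 cells, flagged as cytotoxic or low count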
L major viab: reduces viability of Leishmania major promastigotes; inhibition, % at 10 µM; 200,000 tested, 9% active; resazurin fluorescence viability; AID 1063; in the data active means inhibition above about 50%;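 further: promastigotes grown with compound for 44 hours at 28 °C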
WT yeast gro inh: growth inhibition of WT yeast, mitochondrial fusion screen; mitochondrial fusion phenotypic screen, WT strain; inhibition, % at 10 µM; 190,000 tested, 2.1% active; in the data active means inhibition above about 58%; tested in S. cerevisiae
ROMK primary: human ROMK K+ channel modulation, primary screen. P48048. Tet-inducible ROMK, thallium flux fluorescence; actives lie on both sides. B-score at 10 µM. 130,000 tested, 2% active. AID 1918;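 active means signal ratio slope over the read window, or its plate-corrected B-score, at least 3 SD from the plate mean, either direction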;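 further: B-score of the F/F0 ratio slope over 7 to 12 s after thallium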
Target sequence (P48048 whole entry, looked up): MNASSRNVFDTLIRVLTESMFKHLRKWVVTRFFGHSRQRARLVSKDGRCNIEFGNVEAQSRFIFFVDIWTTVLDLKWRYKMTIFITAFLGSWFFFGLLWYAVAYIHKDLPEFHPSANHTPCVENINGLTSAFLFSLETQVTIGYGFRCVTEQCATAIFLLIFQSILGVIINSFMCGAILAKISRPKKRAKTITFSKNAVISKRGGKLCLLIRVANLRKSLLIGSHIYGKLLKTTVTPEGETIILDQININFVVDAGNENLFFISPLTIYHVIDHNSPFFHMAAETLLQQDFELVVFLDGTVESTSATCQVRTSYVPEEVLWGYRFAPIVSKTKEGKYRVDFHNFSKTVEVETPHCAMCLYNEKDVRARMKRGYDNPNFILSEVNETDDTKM
Insulin prom inh: TRM-6 insulin promoter activity inhibition. TRM-6 cells (human fetal islet line), insulin promoter-eGFP reporter, imaging; reporter expression induced with tamoxifen. inhibition, % at 2 µM. 130,000 tested, 0.9% active. AID 1273;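 active means inhibition above the mean plus 3 SD, with well images judged a real hit on visual review, cut at about 60% in these data, passing the limit was not always enough; inconclusive means inhibition over the cutoff but images rejected on review; inactive means inhibition not above the cutoff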
KCC2 mod: KCC2 (human) Cl- transport modulation | Q9H2X9 | KCC2 cells, thallium flux FluoZin-2 fluorescence | B-score of Tl+ flux slope (higher = more flux/activation; lower = inhibition) at 10 µM | 190,000 tested, 2.2% active | AID 1456;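 active means thallium flux slope and its plate-corrected score both differing from the plate sample mean at a set confidence after two filtering rounds, in either direction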;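 further: slope of fluorescence scaled to starting intensity during 10 to 20 s after thallium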
Numbers without * were called inactive; ? = inconclusive; / = not tested or not shown. Sampled rows, rich in hits. Any-hit rate of the full collection: about 12%.

SMILES | Insulin prom up | L major viab | WT yeast gro inh | ROMK primary | Insulin prom inh | KCC2 mod
Cc1cccc(N=Cc2c(O)cc(C)oc2=O)c1 | -0.01 | 62.3* | -0.6 | 0.579 | / | 0.153
CC1(C)C(=O)OC(/C=C\c2cccc([N+](=O)[O-])c2)C(C)(C)C1=O (centres undefined) | 0.42 | 0.8 | -5.3 | 0.34 | / | 0.129
CCOC(=O)C1(CCOc2ccccc2)CCN(CCCn2cccn2)CC1 | -0.98 | 78.8* | -2.0 | / | / | -0.477
Cc1ccc(C)c(N2CCN(Cc3nnnn3C3CCCCC3)CC2)c1 | 0.58 | 16.6 | 29.4 | / | 18.9 | -0.578
CCOC(=O)C1(CCc2ccccc2)CCN(C2Cc3ccccc3C2)CC1 | -0.6 | 80.7* | 13.3 | / | -15.4 | -0.73
Cc1ccc(-c2cc(C(=O)Nc3cccnc3)[nH]n2)c(O)c1C | 0.05 | / | / | 0.708 | / | -0.221
CCn1ncc(Br)c1C(=O)Nc1ccccc1C(=O)OC | / | 4.2 | / | / | -9.3 | 0.333
Cc1cc(N/C(=N\S(=O)(=O)c2ccc(F)cc2F)c2ccccc2)no1 | 1.97 | -6.2 | -5.7 | 0.119 | -20.0 | 0.0579
CC(=O)Nc1ccc(S(=O)(=O)N2CCN(Cc3ccncc3)CC2)cc1 | -1.52 | -9.3 | -13.9 | 0.905 | -68.8 | 1.5
CCC1Sc2ccccc2N(CC(=O)NCCC2=CCCCC2)C1=O (centres undefined) | 0.31 | 1.4 | 12.1 | -2.55 | -35.2 | -0.61
CCCN(CCC)c1nc(N(CCC)CCC)[nH]c(=O)n1 | -1.37 | 57.3* | 4.8 | -0.106 | / | -0.574
COc1ccc(N2CCN(c3cc(C)c4ccccc4n3)CC2)cc1 | -0.07 | 5.5 | -1.0 | 0.348 | 36.6 | /
CCn1c(CNc2ccc(C(=O)O)cc2)nc2ccccc21 | 1.72 | -0.9 | -4.3 | -0.0794 | -2.7 | -0.87
CC12CC(NC(=O)N1c1ccc(C(=O)N3CCN(c4ccccn4)CC3)cc1)c1ccccc1O2 (centres undefined) | 0.68 | -7.3 | -1.6 | / | / | -0.62
OC(c1ccccn1)c1c[nH]c2ccccc12 (centres undefined) | 0.1 | 3.5 | -13.4 | / | / | 1.27
NC(=O)COC(=O)c1cc([N+](=O)[O-])ccc1NCCO | 0.11 | / | / | / | / | -0.683
O=C(/C=C/c1ccco1)NC(=S)Nc1ccccc1O | -0.41 | -8.4 | 10.5 | 0.154 | / | 0.235
CCOc1ccccc1C1CC(=O)NC2=C1C(=O)CCC2 (centres undefined) | 0.47 | -6.9 | -34.8 | 4.71* | / | /
COc1ccccc1CNC(=O)C1COc2ccccc2O1 (centres undefined) | 0.91 | -4.0 | 6.5 | / | / | /
Nc1nnc(-c2ccc(Cl)c(Cl)c2)s1 | 0.05 | 4.8 | 42.7 | -0.248 | / | -0.543
O=C(COC(=O)c1n[nH]c2ccccc12)Nc1ccc(S(=O)(=O)N2CCCC2)cc1 | 0.56 | 0.0 | 0.7 | -0.0251 | -6.1 | -0.0682
CC1(c2ccc(Cl)cc2Cl)OCC(Cn2ccnc2)O1 (centres undefined) | 0.19 | 49.6 | 72.6* | 2.6 | 18.2 | -0.442
COc1nc(N2CCCCCC2)nc(N2CCCCCC2)n1 | -1.18 | -2.6 | 63.6* | 0.304 | / | -0.27
COc1ccc(-n2c(Cc3cccn3C)nnc2SCC(=O)Nc2cccc(C)c2C)cc1 | 3.05* | 5.0 | -1.2 | / | / | 0.172
CCn1nc(C(=O)OCC(=O)NCC(C)C)c2ccccc2c1=O | -0.33 | 4.6 | -4.3 | -0.272 | / | -0.535
SMILES | Insulin prom up | L major viab | WT yeast gro inh | ROMK primary | Insulin prom inh | KCC2 mod
COc1ccc(S(=O)(=O)NCCCN2CCOCC2)c2ccccc12 | 1.38 | 91.8* | 3.6 | / | 25.9 | 0.622
CC1CCCN(CC(O)COCC2COc3ccccc3O2)C1 (centres undefined) | -0.09 | 85.9* | 5.0 | / | 16.1 | 0.0853
CCOc1ccccc1CN1CCN(S(=O)(=O)CC)CC1 | 0.07 | 82.0* | 12.8 | 0.897 | / | -0.477
C=C(C(=O)c1ccccc1)C(C(=C)C(=O)c1ccccc1)c1ccc(OC)cc1 | -1.26 | / | / | / | / | -0.537
Cc1csc(N(C(=O)c2ccc(S(=O)(=O)N(C)C)cc2)c2ccccc2)n1 | / | -3.1 | 12.6 | / | 6.7 | 0.355
O=C1N(CCCCN2C(=O)C3(OCCO3)c3ccccc32)c2ccccc2C12OCCO2 | -0.53 | 59.5* | 6.2 | -0.00524 | -68.6 | /
CCCCN(CC)C(=O)Cc1c(C(=O)O)[nH]c2ccc(Cl)cc12 | -0.73 | -11.3 | -12.9 | / | 27.8 | 0.869
O=C(Nc1ccc(Cl)cc1)OCc1cncs1 | 1.55 | 1.4 | 1.1 | / | -12.2 | -0.684
CNC(=S)Nc1ccc(C23CC4CC(CC(C4)C2)C3)cc1 | -0.21 | 51.0* | 68.0* | / | / | -0.223
